NOMO-1 viab – STK33 inhibitor candidate reducing NOMO-1 cell viability; NOMO-1 AML viability, CellTiter-Glo luminescence, 72 h; inhibition, % (concentration not given with the values); 7.5% of 37,000 active; AID 2330; in the data active means inhibition above about 80%; inconclusive means no clear call, values can overlap the other calls
Hedgehog inh – Sonic Hedgehog pathway inhibition | Shh-LIGHT2 Gli-luciferase reporter, 30 h | inhibition, % (no concentration beside the values) | 2.1% of 22,000 active;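 active means mean inhibition across valid replicates above about 65%, limit read from the data; inconclusive means mean under the limit, yet half or more replicates past it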;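 further: pathway switched on by Shh-conditioned medium diluted 1 in 25 in low serum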
MITF inh – blocks MITF activity; TRPM1 promoter luciferase, luminescence, 24 h; inhibition, % (no concentration beside the values); 0.28% of 37,000 active; AID 2240; in the data active means inhibition above about 85%; inconclusive means no clear call, values can overlap the other calls; inactive means below about 68%;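 further: human melanocyte line stably carrying TRPM1 promoter luciferase reporter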
PD-1 reversal – activators reversing PD-1 mediated T-cell inhibition | primary human CD4 T cells, PD-L1 beads, CellTiter-Glo 96 h | activation, % (test concentration not listed) | 29,000 tested, under 10 active | AID 2316; call rule not given here
Numbers stand for hits; . = inactive; ? = inconclusive; / = no result shown. Only some compounds are listed: those with a hit (about 7.8% of all), similar ones and a draw of the others.

SMILES | NOMO-1 viab | Hedgehog inh | MITF inh | PD-1 reversal
COc1ccc(NC(=O)Nc2ccc3c(c2)C(=O)N([C@H](C)CO)C[C@H](C)[C@H](CN(C)Cc2ccc(-c4ccccc4)cc2)O3)cc1 | . | / | . | .
C[C@@H]1CN([C@@H](C)CO)C(=O)c2cc(NC(=O)Nc3cccc4ccccc34)ccc2O[C@@H]1CN(C)Cc1ccc(C(F)(F)F)cc1 | 106.4 | / | . | .
CCN(CC)S(=O)(=O)c1cccc(C(=O)NN)c1 | . | . | . | .
COc1cc2nc(N3CCN(C(=O)C4COc5ccccc5O4)CC3)nc(N)c2cc1OC (configuration not stated) | . | . | . | .
C[C@H]1CN([C@@H](C)CO)C(=O)c2cccc(NC(=O)c3ccc(-c4nccs4)cc3)c2O[C@H]1CN(C)Cc1ccccc1 | . | . | . | /
CCOC(=O)CNc1n[nH]c(=O)[nH]c1=O | . | . | . | .
Cc1cc(C)c(NC(=O)CSc2nc(-c3ccccc3)c(-c3ccccc3)[nH]2)c(C)c1 | 101 | / | 92 | .
C[C@@H]1CN([C@H](C)CO)C(=O)c2cccc(NC(=O)c3ccc(-c4nccs4)cc3)c2O[C@@H]1CN(C)Cc1ccc(Oc2ccccc2)cc1 | 88.6 | 70.5 | . | .
O=C(Nc1ccc([N+](=O)[O-])cc1Cl)c1cc(Cl)ccc1O | 120 | 88 | 106 | /
C[C@H](CO)N1C[C@H](C)[C@H](CN(C)Cc2ccc(Oc3ccccc3)cc2)Oc2ccc(NC(=O)Cc3ccccc3)cc2CC1=O | 116 | / | . | /
COc1ccc(CN(C)C[C@@H]2Oc3ccc(NC(=O)Nc4ccc(C(F)(F)F)cc4)cc3CC(=O)N([C@H](C)CO)C[C@@H]2C)cc1 | 118.3 | / | . | .
C[C@H]1CN([C@@H](C)CO)C(=O)Cc2cc(NC(=O)Nc3ccccc3)ccc2O[C@@H]1CN(C)Cc1ccc(Oc2ccccc2)cc1 | . | . | . | .
C[C@H](CO)N1C[C@H](C)[C@H](CN(C)Cc2ccncc2)Oc2ccc(NC(=O)NC3CCCCC3)cc2C1=O | 105 | . | . | .
COc1ccc(NC(=O)Nc2ccc3c(c2)CC(=O)N([C@H](C)CO)C[C@@H](C)[C@H](CN(C)Cc2ccc(C(F)(F)F)cc2)O3)cc1 | 112.7 | . | . | /
COc1ccc(NC(=O)Nc2ccc3c(c2)C(=O)N([C@@H](C)CO)C[C@@H](C)[C@@H](CN(C)Cc2ccc(-c4ccccc4)cc2)O3)cc1 | 115.8 | . | . | .
O=C(Nc1ccc(F)cc1)c1cnccc1C(F)(F)F | . | . | . | .
Cc1c(C)c(C)c(C(=O)c2ccccc2C(=O)NN)c(C)c1C | . | . | . | .
COc1ccc(CN(C)C[C@@H]2Oc3ccc(NC(=O)Nc4ccc(C(F)(F)F)cc4)cc3CC(=O)N([C@H](C)CO)C[C@H]2C)cc1 | . | . | . | .
CC(C)c1cc(C(C)C)c(N)c(C(C)C)c1 | . | . | . | .
Cc1ccccc1NC(=O)CSc1nc2cc3ccccc3cc2[nH]1 | 115 | / | . | /
Cn1c(SCC(=O)Nc2ccccc2F)nnc1-c1ccc(Br)cc1 | . | / | . | .
Cc1ccc2oc(-c3ccc(Cl)c(NC(=O)COc4ccc(C)c(C)c4)c3)nc2c1 | . | / | . | .
CSc1sc(Cl)c2c1/C(=N\O)CC(C)(C)C2 | 110 | ? | . | .
COc1ccc(NC(=O)C2CC=CCC2C(=O)Nc2ccccc2Cl)cc1 (configuration not stated) | . | / | . | .
CCOC(=O)c1cnc2c(c(C3CC3)nn2C)c1N1CCOCC1 | . | / | . | .
SMILES | NOMO-1 viab | Hedgehog inh | MITF inh | PD-1 reversal
C[C@@H]1CN([C@@H](C)CO)C(=O)Cc2cc(NC(=O)Nc3ccc4c(c3)OCO4)ccc2O[C@@H]1CN(C)Cc1ccc(Oc2ccccc2)cc1 | 107 | . | . | .
COc1ccc(NC(=O)Nc2ccc3c(c2)CC(=O)N([C@@H](C)CO)C[C@H](C)[C@H](CN(C)Cc2ccc(C(F)(F)F)cc2)O3)cc1 | . | . | . | /
CCc1ccc(Nc2nc3ccccc3nc2NS(=O)(=O)c2ccc(C)cc2)cc1 | . | . | . | .
C[C@H]1CN([C@@H](C)CO)C(=O)c2cc(NC(=O)C3CCCCC3)ccc2O[C@H]1CN(C)Cc1ccncc1 | 97 | / | . | .
C[C@@H]1CN([C@H](C)CO)C(=O)Cc2cc(NC(=O)Nc3ccc4c(c3)OCO4)ccc2O[C@@H]1CN(C)Cc1ccc(Oc2ccccc2)cc1 | 119 | . | . | .
O=C1CSC2=NC3=C(CCc4ccccc43)C(c3cccs3)N12 (configuration not stated) | . | . | . | .
COc1cc2occ(-c3ccc(O)cc3)c(=O)c2c(OC)c1O | . | . | . | /
C[C@H]1CN([C@@H](C)CO)C(=O)c2cc(NC(=O)C3CCCCC3)ccc2O[C@@H]1CN(C)Cc1ccncc1 | . | / | . | .
COc1ccc(OC)c(C2N=C(Nc3nc4ccccc4s3)NC3=C2C(=O)CC(C)(C)C3)c1 (configuration not stated) | 115 | / | . | /
COc1ccc(NC(=O)Nc2ccc3c(c2)C(=O)N([C@@H](C)CO)C[C@H](C)[C@@H](CN(C)Cc2ccc(Oc4ccccc4)cc2)O3)cc1 | . | . | . | .
COc1ccc(CN(C)C[C@H]2Oc3ccc(NC(=O)Nc4ccc(C(F)(F)F)cc4)cc3CC(=O)N([C@H](C)CO)C[C@H]2C)cc1 | 127.0 | . | . | .
COc1cccc(C(Nc2cc(C)ccn2)c2ccc3ccc(C)nc3c2O)c1 (configuration not stated) | 97 | / | . | .
C[C@H](CO)N1C[C@H](C)[C@H](CN(C)Cc2ccc(C(=O)Nc3ccccc3N)cc2)Oc2c(NC(=O)C3CC3)cccc2C1=O | 122.0 | / | . | .
Cc1ccc2ccc(C(Nc3ccccn3)c3ccc(Cl)c(Cl)c3)c(O)c2n1 (configuration not stated) | 117 | / | . | .
C=C1CC[C@@H]2[C@](C)(CO)[C@H](O)CC[C@@]2(C)[C@@H]1CC(O)C1=CCOC1=O (some centres not stated) | 106 | . | . | .
COc1ccccc1CCNC(=O)c1cc(-c2ccccn2)nc2c(C)c(Cl)ccc12 | 101.4 | / | . | /
C[C@H]1CN([C@@H](C)CO)C(=O)c2cccc(NC(=O)C3CCCCC3)c2O[C@H]1CN(C)Cc1ccc(C(=O)Nc2ccccc2N)cc1 | 127.2 | / | . | .
CCCCCCCCN1C(=O)C(C(C)=O)=C(C)C1(C)O (configuration not stated) | 98 | . | . | .
Cc1ccc(Cl)cc1NC(=O)C(C)NS(=O)(=O)c1ccc(Br)cc1 (configuration not stated) | . | / | . | .
C[C@@H]1CN([C@@H](C)CO)C(=O)c2cc(NC(=O)NC3CCCCC3)ccc2O[C@@H]1CN(C)Cc1ccc(Oc2ccccc2)cc1 | 119.8 | . | . | .
CC(C)[C@@H]1CC[C@@H](C)C[C@H]1OC(=O)c1ccccc1 | . | . | . | /
C[C@@H]1CN([C@@H](C)CO)C(=O)Cc2cc(NC(=O)Nc3ccccc3)ccc2O[C@@H]1CN(C)Cc1ccc(Oc2ccccc2)cc1 | . | . | . | .
CCOC(=O)CSc1n[nH]c(CN2c3ccccc3Sc3ccccc32)n1 | 117 | ? | . | .
NCCNc1ccc([N+](=O)[O-])c(NCCO)c1 | . | / | . | .
C[C@@H]1CN([C@H](C)CO)C(=O)Cc2cc(NC(=O)C3CCCCC3)ccc2O[C@H]1CN(C)Cc1ccc(Cl)c(Cl)c1 | ? | . | . | .
SMILES | NOMO-1 viab | Hedgehog inh | MITF inh | PD-1 reversal
O=C(CSc1nc2ccccc2s1)NC1CCCCC1 | . | / | . | .
C[C@@H]1CN([C@@H](C)CO)C(=O)c2cccc(NC(=O)NC3CCCCC3)c2O[C@@H]1CN(C)Cc1ccc(C(=O)Nc2ccccc2N)cc1 | 128.8 | / | . | .
Cc1ccnc(NC(c2cc(C)ccc2C)c2ccc3ccc(C)nc3c2O)c1 (configuration not stated) | . | / | . | .
Cc1ccc2ccc(C(Nc3ccccn3)c3ccc(C(C)C)cc3)c(O)c2n1 (configuration not stated) | 108 | / | . | .
N#CC(C(=O)c1ccco1)c1nc2ccccc2[nH]1 (configuration not stated) | . | . | . | .
CCC(=O)c1ccc(OC)cc1OC | . | . | . | .
C[C@@H]1CN([C@H](C)CO)C(=O)Cc2cc(NS(=O)(=O)c3ccc(Cl)cc3)ccc2O[C@@H]1CN(C)Cc1ccc(-c2ccccc2)cc1 | 122 | . | . | .
COc1ccc2c(c1)C(C)(CC#N)C(=O)N2C (configuration not stated) | . | . | . | .
C[C@H]1CN([C@@H](C)CO)C(=O)Cc2cc(NC(=O)Nc3ccccc3)ccc2O[C@H]1CN(C)Cc1ccc(Oc2ccccc2)cc1 | . | . | . | .
O=C(Nc1ccccc1)c1cc([N+](=O)[O-])ccc1NCc1cccnc1 | . | / | . | .
